Measured values published in the supplement of paper PMC12282887.
± gives the standard deviation of the averaged measurements.

Experiments:
Test in all cases: promoter activity interaction Z-score (Lux/OD deviation from empty-vector control); higher = stronger promoter induction by the compound
[1] = system: E. coli BW25113 acrABp lux reporter
Method in brief: (§1)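 At 37°C, E. coli BW25113 reporter cultures in 40 µl LB Lennox in 384-well plates were read for OD600 and luminescence every 30 min for 12 h. Windows were 0–8 h for wild type and 1–9 h for deletion strains, and wells under 10% of the median growth value were removed. The score is the Z-transformed residual of growth-normalised luminescence against a control fit.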

[2] = system: E. coli BW25113 ompFp lux reporter
Method in brief: as §1

[3] = system: E. coli BW25113 robp lux reporter
Method in brief: as §1

[4] = system: E. coli BW25113 soxSp lux reporter
Method in brief: as §1

[5] = system: E. coli BW25113 tolCp lux reporter
Method in brief: as §1

[6] = 18 µg/ml, genetic background: wild type
[7] = 18 µg/ml, genetic background: ΔmarA
[8] = 18 µg/ml, genetic background: Δrob
[9] = 18 µg/ml, genetic background: ΔsoxS
[10] = 36.1 µg/ml, genetic background: wild type
[11] = 36.1 µg/ml, genetic background: ΔmarA
[12] = 36.1 µg/ml, genetic background: Δrob
[13] = 36.1 µg/ml, genetic background: ΔsoxS
[14] = 72.1 µg/ml, genetic background: wild type
[15] = 72.1 µg/ml, genetic background: ΔmarA
[16] = 72.1 µg/ml, genetic background: Δrob
[17] = 72.1 µg/ml, genetic background: ΔsoxS
[18] = 144.2 µg/ml, genetic background: wild type
[19] = 144.2 µg/ml, genetic background: ΔmarA
[20] = 144.2 µg/ml, genetic background: Δrob
[21] = 144.2 µg/ml, genetic background: ΔsoxS
[22] = 0.038 µg/ml, genetic background: wild type
[23] = 0.038 µg/ml, genetic background: ΔmarA
[24] = 0.038 µg/ml, genetic background: Δrob
[25] = 0.038 µg/ml, genetic background: ΔsoxS
[26] = 0.076 µg/ml, genetic background: wild type
[27] = 0.076 µg/ml, genetic background: ΔmarA
[28] = 0.076 µg/ml, genetic background: Δrob
[29] = 0.076 µg/ml, genetic background: ΔsoxS
[30] = 0.15 µg/ml, genetic background: wild type
[31] = 0.15 µg/ml, genetic background: ΔmarA
[32] = 0.15 µg/ml, genetic background: Δrob
[33] = 0.15 µg/ml, genetic background: ΔsoxS
[34] = 0.3 µg/ml, genetic background: wild type
[35] = 0.3 µg/ml, genetic background: ΔmarA
[36] = 0.3 µg/ml, genetic background: Δrob
[37] = 0.3 µg/ml, genetic background: ΔsoxS

Compound: C[C@]12CC[C@H]3[C@@H](CCC4=CC(=O)CC[C@@]43C)[C@@H]1CC[C@@H]2O [Testosterone]
- promoter activity interaction Z-score [1, 6]: -0.445 ± 0.074
- promoter activity interaction Z-score [1, 7]: -0.76 ± 0.16
- promoter activity interaction Z-score [1, 8]: -0.613 ± 0.11
- promoter activity interaction Z-score [1, 9]: -0.272 ± 0.23
- promoter activity interaction Z-score [1, 10]: -0.494 ± 0.042
- promoter activity interaction Z-score [1, 11]: -1.03 ± 1.1
- promoter activity interaction Z-score [1, 12]: -0.524 ± 0.2
- promoter activity interaction Z-score [1, 13]: -0.556 ± 0.063
- promoter activity interaction Z-score [1, 14]: -0.447 ± 0.14
- promoter activity interaction Z-score [1, 15]: 0.264 ± 0.87
- promoter activity interaction Z-score [1, 16]: -0.624 ± 0.12
- promoter activity interaction Z-score [1, 17]: -0.489 ± 0.08
- promoter activity interaction Z-score [1, 18]: -0.411 ± 0.019
- promoter activity interaction Z-score [1, 19]: -0.669 ± 0.41
- promoter activity interaction Z-score [1, 20]: -0.643 ± 0.08
- promoter activity interaction Z-score [1, 21]: -0.295 ± 0.29
- promoter activity interaction Z-score [2, 6]: -0.491 ± 0.12
- promoter activity interaction Z-score [2, 7]: -0.598 ± 0.2
- promoter activity interaction Z-score [2, 8]: -0.803 ± 0.57
- promoter activity interaction Z-score [2, 9]: 0.195 ± 0.35
- promoter activity interaction Z-score [2, 10]: -0.432 ± 0.41
- promoter activity interaction Z-score [2, 11]: -1.1 ± 0.061
- promoter activity interaction Z-score [2, 12]: -0.418 ± 0.62
- promoter activity interaction Z-score [2, 13]: -0.713 ± 0.022
- promoter activity interaction Z-score [2, 14]: -0.907 ± 0.16
- promoter activity interaction Z-score [2, 15]: -0.501 ± 0.28
- promoter activity interaction Z-score [2, 16]: -0.424 ± 0.42
- promoter activity interaction Z-score [2, 17]: -0.715 ± 0.045
- promoter activity interaction Z-score [2, 18]: -0.6982 ± 0.0041
- promoter activity interaction Z-score [2, 19]: -0.969 ± 0.097
- promoter activity interaction Z-score [2, 20]: -0.395 ± 0.47
- promoter activity interaction Z-score [2, 21]: -0.339 ± 0.32
- promoter activity interaction Z-score [3, 6]: -0.462 ± 0.23
- promoter activity interaction Z-score [3, 7]: -1.03 ± 1.1
- promoter activity interaction Z-score [3, 8]: -1.05 ± 0.49
- promoter activity interaction Z-score [3, 9]: -0.195 ± 0.39
- promoter activity interaction Z-score [3, 10]: -0.445 ± 0.22
- promoter activity interaction Z-score [3, 11]: -1.14 ± 0.019
- promoter activity interaction Z-score [3, 12]: -0.289 ± 0.96
- promoter activity interaction Z-score [3, 13]: -0.498 ± 0.64
- promoter activity interaction Z-score [3, 14]: -0.398 ± 0.53
- promoter activity interaction Z-score [3, 15]: 0.148 ± 0.41
- promoter activity interaction Z-score [3, 16]: -0.438 ± 1
- promoter activity interaction Z-score [3, 17]: -0.274 ± 0.099
- promoter activity interaction Z-score [3, 18]: -0.102 ± 0.59
- promoter activity interaction Z-score [3, 19]: -0.151 ± 0.4
- promoter activity interaction Z-score [3, 20]: -0.428 ± 0.35
- promoter activity interaction Z-score [3, 21]: 0.0605 ± 0.79
- promoter activity interaction Z-score [4, 6]: -0.254 ± 0.24
- promoter activity interaction Z-score [4, 7]: -0.0384 ± 0.16
- promoter activity interaction Z-score [4, 8]: -0.165 ± 0.23
- promoter activity interaction Z-score [4, 9]: -0.0975 ± 0.27
- promoter activity interaction Z-score [4, 10]: -0.534 ± 0.01
- promoter activity interaction Z-score [4, 11]: -0.3 ± 0.046
- promoter activity interaction Z-score [4, 12]: -0.108 ± 0.14
- promoter activity interaction Z-score [4, 13]: -0.463 ± 0.35
- promoter activity interaction Z-score [4, 14]: -0.459 ± 0.01
- promoter activity interaction Z-score [4, 15]: -0.148 ± 0.037
- promoter activity interaction Z-score [4, 16]: -0.0584 ± 0.12
- promoter activity interaction Z-score [4, 17]: -0.399 ± 0.15
- promoter activity interaction Z-score [4, 18]: -0.398 ± 0.075
- promoter activity interaction Z-score [4, 19]: -0.389 ± 0.044
- promoter activity interaction Z-score [4, 20]: -0.368 ± 0.021
- promoter activity interaction Z-score [4, 21]: -0.448 ± 0.076
- promoter activity interaction Z-score [5, 6]: 0.0813 ± 0.76
- promoter activity interaction Z-score [5, 7]: 0.0835 ± 0.37
- promoter activity interaction Z-score [5, 8]: -0.682 ± 0.73
- promoter activity interaction Z-score [5, 9]: 0.781 ± 0.5
- promoter activity interaction Z-score [5, 10]: 0.191 ± 0.092
- promoter activity interaction Z-score [5, 11]: -1.71 ± 0.36
- promoter activity interaction Z-score [5, 12]: 0.34 ± 0.48
- promoter activity interaction Z-score [5, 13]: -0.587 ± 0.0086
- promoter activity interaction Z-score [5, 14]: 0.0036 ± 0.71
- promoter activity interaction Z-score [5, 15]: -0.0511 ± 0.6
- promoter activity interaction Z-score [5, 16]: 0.112 ± 0.27
- promoter activity interaction Z-score [5, 17]: 0.394 ± 0.17
- promoter activity interaction Z-score [5, 18]: 0.135 ± 0.34
- promoter activity interaction Z-score [5, 19]: -0.734 ± 0.57
- promoter activity interaction Z-score [5, 20]: 0.644 ± 0.24
- promoter activity interaction Z-score [5, 21]: 0.344 ± 0.27

Compound: Cc1c(N)nc([C@H](CC(N)=O)NC[C@H](N)C(N)=O)nc1C(=O)N[C@H](C(=O)N[C@H](C)[C@@H](O)[C@H](C)C(=O)N[C@H](C(=O)NCCc1nc(-c2nc(C(=O)NCCC[S+](C)C)cs2)cs1)[C@@H](C)O)[C@@H](OC1OC(CO)C(O)C(O)C1OC1OC(CO)C(O)C(OC(N)=O)C1O)c1cnc[nH]1 (some centres not stated) [Bleomycin]
- promoter activity interaction Z-score [1, 22]: -0.161 ± 0.17
- promoter activity interaction Z-score [1, 23]: -0.308 ± 0.65
- promoter activity interaction Z-score [1, 24]: 0.154 ± 0.043
- promoter activity interaction Z-score [1, 25]: -0.147 ± 0.084
- promoter activity interaction Z-score [1, 26]: 0.266 ± 0.09
- promoter activity interaction Z-score [1, 27]: 0.659 ± 0.35
- promoter activity interaction Z-score [1, 28]: 0.241 ± 0.055
- promoter activity interaction Z-score [1, 29]: 0.604 ± 0.2
- promoter activity interaction Z-score [1, 30]: 0.326 ± 0.0054
- promoter activity interaction Z-score [1, 31]: 1.11 ± 0.37
- promoter activity interaction Z-score [1, 32]: 0.351 ± 0.064
- promoter activity interaction Z-score [1, 33]: 0.996 ± 0.83
- promoter activity interaction Z-score [1, 34]: 2.43
- promoter activity interaction Z-score [2, 22]: -0.37 ± 0.33
- promoter activity interaction Z-score [2, 23]: -0.165 ± 0.44
- promoter activity interaction Z-score [2, 24]: 0.0421 ± 0.23
- promoter activity interaction Z-score [2, 25]: -0.165 ± 0.021
- promoter activity interaction Z-score [2, 26]: 0.414 ± 0.11
- promoter activity interaction Z-score [2, 27]: 0.695 ± 0.073
- promoter activity interaction Z-score [2, 28]: 0.642 ± 1
- promoter activity interaction Z-score [2, 29]: 1.16 ± 0.21
- promoter activity interaction Z-score [2, 30]: 0.0111 ± 0.27
- promoter activity interaction Z-score [2, 31]: 1.52 ± 0.35
- promoter activity interaction Z-score [2, 32]: 1.13 ± 1.2
- promoter activity interaction Z-score [2, 33]: 0.608 ± 0.26
- promoter activity interaction Z-score [2, 34]: 1.05
- promoter activity interaction Z-score [3, 22]: -0.227 ± 0.48
- promoter activity interaction Z-score [3, 23]: -0.244 ± 0.084
- promoter activity interaction Z-score [3, 24]: 0.0423 ± 0.14
- promoter activity interaction Z-score [3, 25]: 0.189 ± 0.027
- promoter activity interaction Z-score [3, 26]: 0.47 ± 0.17
- promoter activity interaction Z-score [3, 27]: 0.568 ± 0.18
- promoter activity interaction Z-score [3, 28]: -0.134 ± 0.47
- promoter activity interaction Z-score [3, 29]: 0.996 ± 0.081
- promoter activity interaction Z-score [3, 30]: -0.644 ± 0.27
- promoter activity interaction Z-score [3, 31]: 0.509 ± 0.081
- promoter activity interaction Z-score [3, 32]: -0.728 ± 0.72
- promoter activity interaction Z-score [3, 33]: -0.1 ± 0.21
- promoter activity interaction Z-score [3, 34]: 0.543 ± 1.9
- promoter activity interaction Z-score [3, 35]: 0.142
- promoter activity interaction Z-score [4, 22]: -0.0441 ± 0.22
- promoter activity interaction Z-score [4, 23]: 0.0426 ± 0.088
- promoter activity interaction Z-score [4, 24]: 0.0195 ± 0.2
- promoter activity interaction Z-score [4, 25]: 0.0402 ± 0.048
- promoter activity interaction Z-score [4, 26]: 0.138 ± 0.019
- promoter activity interaction Z-score [4, 27]: 0.214 ± 0.083
- promoter activity interaction Z-score [4, 28]: -0.00506 ± 0.02
- promoter activity interaction Z-score [4, 29]: 0.485 ± 0.32
- promoter activity interaction Z-score [4, 30]: -0.0277 ± 0.085
- promoter activity interaction Z-score [4, 31]: 0.277 ± 0.053
- promoter activity interaction Z-score [4, 32]: 0.343 ± 0.13
- promoter activity interaction Z-score [4, 33]: 0.655 ± 0.09
- promoter activity interaction Z-score [4, 34]: 0.33 ± 0.25
- promoter activity interaction Z-score [4, 35]: 0.209 ± 0.081
- promoter activity interaction Z-score [4, 36]: 0.169 ± 0.11
- promoter activity interaction Z-score [4, 37]: 0.215
- promoter activity interaction Z-score [5, 22]: -0.575 ± 0.29
- promoter activity interaction Z-score [5, 23]: -0.641 ± 1.1
- promoter activity interaction Z-score [5, 24]: -0.352 ± 0.023
- promoter activity interaction Z-score [5, 25]: -0.761 ± 0.52
- promoter activity interaction Z-score [5, 26]: 0.286 ± 0.074
- promoter activity interaction Z-score [5, 27]: -0.211 ± 0.3
- promoter activity interaction Z-score [5, 28]: -0.79 ± 0.62
- promoter activity interaction Z-score [5, 29]: 0.828 ± 0.64
- promoter activity interaction Z-score [5, 30]: -0.851 ± 0.45
- promoter activity interaction Z-score [5, 31]: 0.213 ± 1.1
- promoter activity interaction Z-score [5, 32]: 0.777 ± 1.4
- promoter activity interaction Z-score [5, 33]: 0.0492 ± 0.52
- promoter activity interaction Z-score [5, 34]: 0.571 ± 0.23
- promoter activity interaction Z-score [5, 35]: 0.356
- promoter activity interaction Z-score [5, 36]: -0.851 ± 0.56
- promoter activity interaction Z-score [5, 37]: 1.73 ± 0.26
